# In the library only some 6.5% were active in any assay of this set; here they are far more common.
# Vaccinia Venus – inhibitors of vaccinia virus (Venus reporter); Potency, µM (highest dose often 36.5 µM), actives largely listed as inhibitors; Vaccinia virus Venus reporter expression, fluorescence; 330,000 tested, 0.46% active; AID 720580; calls by dose curve; tested in A549 cells; also: nearly all actives have a fitted effect of over 30% in size
# MARV entry inh – blocks Marburg virus binding to or entry into cells; 300,000 tested, 1.8% active; Marburg virus pseudotyped entry inhibition, cell reporter; Potency, µM (titrated, usually from 37.8 µM), usual class: inhibitors; AID 540276; calls by dose curve; tested in HEK293 cells
# HCMV inh – inhibitors of human cytomegalovirus; AID 1259415; activity change, negative = inhibition, % at 57.5 µM; 410,000 tested, 4.5% active; HFF cells, HCMV-luciferase reporter, 72 h; stronger effect = lower value; in the data active = activity change below about -60%; inconclusive = no clear call, values can overlap the other calls; inactive = above about -39%
#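 Compounds were evaluated in HFFs infected with an HCMV luciferase reporter virus (MOI 1 PFU/cell). Luciferase in lysates collected 72 h post infection served as the replication measure.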
# FMDV inh – antivirals against foot and mouth disease virus; Potency, µM (titrated, usually from 57.9 µM), hits mostly inhibitors; FMDV antiviral cell-based qHTS; 410,000 tested, 1.2% active; calls by dose curve; tested in HEK293T cells; also: read-out not given here; nearly all actives have a fitted effect of over 45% in size
# Lassa entry inh – Lassa virus entry inhibition. Lassa virus pseudotype entry inhibition, cell reporter. 300,000 tested, 1.2% active. Potency, µM (doses to about 37.9 µM), actives largely listed as inhibitors; calls by dose curve; tested in HEK293 cells; also: nearly all actives have a fitted effect of over 50% in size
# Vaccinia mCherry – inhibitors of vaccinia virus infection (mCherry reporter signal) | Vaccinia virus mCherry reporter infection, fluorescence | Potency, µM (titrated, usually from 36.5 µM), hits mostly inhibitors | 310,000 tested, 0.63% active | AID 720579; calls by dose curve; tested in A549 cells; also: nearly all actives have a fitted effect of over 35% in size
# Numbers stand for hits; – = inactive; ? = inconclusive; · = not tested or not shown; + = active, no number; ! = not active in a repeat; [ ] = remark or other dose.
SMILES,Vaccinia Venus,MARV entry inh,HCMV inh,FMDV inh,Lassa entry inh,Vaccinia mCherry
CCc1c(C)sc(NC(=O)C2CC2c2ccccc2)c1C(N)=O (stereo unspecified),·,3.3µM,?,–,2.9µM,·
COc1cccc(NC(=O)CSc2nc3ccc(NC(=O)c4cccs4)cc3s2)c1,–,?,–,–,?,–
COc1ccc(OC)c(NC(=O)c2ccc3c(SCC(=O)O)c4c(nc3c2)CCCC4)c1,–,–,–,–,–,–
Nc1cc(-c2cccc(F)c2)nn1S(=O)(=O)c1cccc2nsnc12,?,·,-101.4,–,·,–
CCN(c1cccc(C)c1)S(=O)(=O)c1ccc(-c2ccc(=O)[nH]n2)o1,·,·,?,–,·,·
Cc1ccc(CSc2nnc(SCC(=O)N/N=C/c3ccc(C(=O)O)cc3)s2)cc1,–,?,-66,–,?,?
N[C@@H](CCC(=O)N[C@@H](CSN=O)C(=O)NCC(=O)O)C(=O)O,–,·,–,–,·,–
CCS(=O)(=O)c1nc(S(=O)(=O)c2ccc(Cl)cc2)c(N2CCN(CCO)CC2)s1,·,·,-66,–,·,·
COc1cccc(C2=C(C(C)=O)Sc3nncn3N2C(C)=O)c1,?,·,?,–,?,–
Cc1ccc(-c2cc(C(F)(F)F)n3nc(C(=O)Nc4ccc(Cl)c(C(F)(F)F)c4)cc3n2)cc1,–,–,–,–,–,–
CCc1ccc2c(CN3CCN(S(=O)(=O)c4ccccc4F)CC3)cc(=O)oc2c1,–,11µM,–,?,?,–
CCCCN(Cc1cccs1)S(=O)(=O)c1cc(-c2cc(C)no2)ccc1C,–,·,?,–,–,–
Cc1n[nH]c(C)c1S(=O)(=O)N1CCCC(C(=O)N2CCN(c3ccc(Cl)cc3)CC2)C1 (stereo unspecified),?,?,-75.6,20µM,?,?
CSc1oc(-c2ccc(F)cc2)nc1S(=O)(=O)c1ccc(F)cc1,–,·,?,–,·,–
COc1ccc(CNC(=O)C(c2ccc(C)o2)N(Cc2cccs2)C(=O)Cc2cccs2)cc1 (stereo unspecified),–,?,–,–,11µM,?
CSc1nsc(SCc2cnc(C)nc2N)n1,?,–,–,–,–,22µM
CC1(C)c2ccccc2-c2nc3ccccc3cc2C1O (stereo unspecified),–,–,–,–,–,–
O=C(C1=C[C@@H](c2ccc(Br)cc2)C[C@@H](OCCCCO)O1)N1CCN(Cc2ccccc2)CC1,?,·,-94,?,·,?
COc1ccc(C)cc1Nc1c2c(nc3ccccc13)CCC2,–,?,-88.5,?,?,?
Cc1ccccc1Oc1ncnc(N)c1[N+](=O)[O-],–,–,–,–,–,–
CCn1cc(C(=O)NCc2ccc(Cl)cc2)c(=O)c2cc(S(=O)(=O)N(C)C)ccc21,–,?,-71,–,?,?
COc1cc(NC(=O)C2CCN(S(=O)(=O)c3c(C)noc3/C=C/c3c(C)cc(C)cc3C)CC2)cc(OC)c1,–[7.34 µM],·,–,–,?,–[7.34 µM]
NC(=O)CN1C(=O)NC2(CCCc3sccc32)C1=O (stereo unspecified),–,–,–,–,–,–
CC(=O)c1ccc(S(=O)(=O)N2CCN(C(=O)c3ccc(COc4ccccc4)o3)CC2)cc1,?,?,-60.6,?,?,–
Cn1cnc([N+](=O)[O-])c1NCc1ccccc1,·,·,–,–,·,·
SMILES,Vaccinia Venus,MARV entry inh,HCMV inh,FMDV inh,Lassa entry inh,Vaccinia mCherry
CC(CCN1CCCc2nc(C)c(C)cc21)=NO[C@@H](C)CN1CCCCc2nc(C)c(C)cc21,·,–,·,·,·,·
CCCOc1ncnc2c1[nH]c1ccccc12,·,–,-85,?,–,·
Cc1ccn2c(c1)nc(=O)c1cc(S(=O)(=O)N3CCC(C)CC3)c(Cl)cc12,–,–,–,–,–,–
CCOC(=O)c1c(Nc2ccc(C)c(C)c2)nnc(-c2ccccc2)c1-c1ccccc1,–,–,–,–,–,–
CCCCOc1ccc(C(=O)N(Cc2ccc(N(C)C)cc2)Cc2ccco2)cc1,–,–,–,–,?,–
CN(C)NC(=S)NC1CC2CCC1C2 (stereo unspecified),·,·,-61,–,·,·
